Measurements: the supplement of paper PMC10849652
The full data set covers some 8,800 targets. This sample favours those with a hit. About 0.5% of all pairs of compound and target were hits.

How the values were obtained:
Experiment in all cases: log2 fold change, soluble protein after heating vs DMSO (PISA); higher = thermal stabilisation; K562 lysate, 10 uM; active = over 0.2 and 3.5 SD of the protein, either way, in both replicates (recomputed)
alvocidib = compound: CN1CC[C@H](c2c(O)cc(O)c3c(=O)cc(-c4ccccc4Cl)oc23)[C@H](O)C1 [alvocidib]
How it was run: (§1)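 K562 pellets were dounce-homogenised in PBS pH 7.4 containing 1 mM MgCl2, and the crude extract, at 1 mg/mL protein, was exposed to 10 μM compound for 30 min. Aliquots were heated for 3 min across 48°C-58°C, pooled, brought to 0.5% NP-40 at 4°C and spun at 21,000xg for 90 min, with the supernatant taken as soluble protein. TMTpro 16plex LC-MS/MS with equalised channel sums quantified that protein. Values are log-two fold changes in thermal stability relative to solvent controls, taken from duplicates.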

Tubastatin A = compound: CN1CCc2c(c3ccccc3n2Cc2ccc(C(=O)NO)cc2)C1 [Tubastatin A]
How it was run: as §1

[1] = compound: CNC(=O)C1=CC=CC=C1NC2=NC(=NC=C2Cl)NC3=C(C=C(C=C3)N4CCOCC4)OC
How it was run: as §1

defactinib = compound: CNC(=O)c1ccc(Nc2ncc(C(F)(F)F)c(NCc3nccnc3N(C)S(C)(=O)=O)n2)cc1 [defactinib]
How it was run: as §1

[2] = compound: CNc1nc(-c2ccc3c(N)n[nH]c3c2)cc(N2C[C@@H](C(=O)NC3CCCCC3)CC[C@H]2C)n1
How it was run: as §1

encorafenib = compound: COC(=O)N[C@@H](C)CNc1nccc(-c2cn(C(C)C)nc2-c2cc(Cl)cc(NS(C)(=O)=O)c2F)n1 [encorafenib]
How it was run: as §1

[3] = compound: COC(=O)[C@H](CCSC)NC(=O)C1=C(C=C(C=C1)NC[C@H](CS)N)C2=CC=CC=C2
How it was run: as §1

alisertib = compound: COc1cc(Nc2ncc3c(n2)-c2ccc(Cl)cc2C(c2c(F)cccc2OC)=NC3)ccc1C(=O)O [alisertib]
How it was run: as §1

[4] = compound: COc1cc2nc(-c3cc(F)ccc3O)nc(N[C@@H]3CNC[C@H]3C(C)(C)O)c2cc1OC
How it was run: as §1

gefitinib = compound: COc1cc2ncnc(Nc3ccc(F)c(Cl)c3)c2cc1OCCCN1CCOCC1 [gefitinib]
How it was run: as §1

lapatinib = compound: CS(=O)(=O)CCNCc1ccc(-c2ccc3ncnc(Nc4ccc(OCc5cccc(F)c5)c(Cl)c4)c3c2)o1 [lapatinib]
How it was run: as §1

pictilisib = compound: CS(=O)(=O)N1CCN(Cc2cc3nc(-c4cccc5[nH]ncc45)nc(N4CCOCC4)c3s2)CC1 [pictilisib]
How it was run: as §1

crizotinib = compound: C[C@@H](Oc1cc(-c2cnn(C3CCNCC3)c2)cnc1N)c1c(Cl)ccc(F)c1Cl [crizotinib]
How it was run: as §1

[5] = compound: C[C@H](C1=CC=C(C=C1)C(=O)NC2=C3C=CNC3=NC=C2)N
How it was run: as §1

duvelisib = compound: C[C@H](Nc1ncnc2nc[nH]c12)c1cc2cccc(Cl)c2c(=O)n1-c1ccccc1 [duvelisib]
How it was run: as §1

gandotinib = compound: Cc1cc(Nc2cc(CN3CCOCC3)c3nc(C)c(Cc4ccc(Cl)cc4F)n3n2)n[nH]1 [gandotinib]
How it was run: as §1

tozasertib = compound: Cc1cc(Nc2cc(N3CCN(C)CC3)nc(Sc3ccc(NC(=O)C4CC4)cc3)n2)n[nH]1 [tozasertib]
How it was run: as §1

doramapimod = compound: Cc1ccc(-n2nc(C(C)(C)C)cc2NC(=O)Nc2ccc(OCCN3CCOCC3)c3ccccc23)cc1 [doramapimod]
How it was run: as §1

bafetinib = compound: Cc1ccc(NC(=O)c2ccc(CN3CC[C@H](N(C)C)C3)c(C(F)(F)F)c2)cc1Nc1nccc(-c2cncnc2)n1 [bafetinib]
How it was run: as §1

[6] = compound: Cc1cccc(CC(=O)N2CCc3c2ccc(-c2cn(C)c4ncnc(N)c24)c3F)n1
How it was run: as §1

Measured: log2 fold change

KSR1 (UniProt Q8IVT5)
inactive: alvocidib 0.214 | Tubastatin A -0.086 | [1] -0.042 | defactinib -0.045 | [2] -0.038 | encorafenib 0.075 | [3] 0.257 | alisertib 0.028 | [4] 0.115 | gefitinib -0.016 | lapatinib -0.107 | pictilisib 0.064 | crizotinib -0.015 | [5] 0.006 | duvelisib -0.026 | gandotinib -0.087 | tozasertib 0.017 | doramapimod -0.065 | bafetinib -0.038 | [6] -0.156

MICU2 (UniProt Q8IYU8)
UniProt Q8IYU8, sequence (Q8IYU8 whole entry, looked up): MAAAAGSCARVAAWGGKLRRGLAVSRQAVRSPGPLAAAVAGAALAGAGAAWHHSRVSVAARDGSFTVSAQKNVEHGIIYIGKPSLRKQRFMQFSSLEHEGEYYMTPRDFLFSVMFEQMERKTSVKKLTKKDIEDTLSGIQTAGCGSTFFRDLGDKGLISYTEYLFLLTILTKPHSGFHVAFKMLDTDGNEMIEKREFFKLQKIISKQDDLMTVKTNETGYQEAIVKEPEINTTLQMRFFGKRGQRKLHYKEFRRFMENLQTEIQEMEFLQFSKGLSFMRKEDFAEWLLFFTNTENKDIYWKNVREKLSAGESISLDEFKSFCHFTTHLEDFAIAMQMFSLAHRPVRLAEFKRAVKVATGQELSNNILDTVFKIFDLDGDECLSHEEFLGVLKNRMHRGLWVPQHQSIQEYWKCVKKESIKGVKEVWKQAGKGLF
inactive: alvocidib 0.03 | Tubastatin A -0.039 | [1] 0.01 | defactinib 0.003 | [2] 0.009 | encorafenib 0.015 | [3] -0.091 | alisertib 0.039 | [4] -0.128 | gefitinib -0.054 | lapatinib -0.057 | pictilisib 0.036 | crizotinib -0.043 | [5] 0.026 | duvelisib 0.015 | tozasertib 0.083 | doramapimod 0.029 | bafetinib -0.056 | [6] 0.029
active: gandotinib -0.264

KLC1 isoform 6 (UniProt Q07866)
UniProt Q07866, sequence (Q07866 whole entry, looked up): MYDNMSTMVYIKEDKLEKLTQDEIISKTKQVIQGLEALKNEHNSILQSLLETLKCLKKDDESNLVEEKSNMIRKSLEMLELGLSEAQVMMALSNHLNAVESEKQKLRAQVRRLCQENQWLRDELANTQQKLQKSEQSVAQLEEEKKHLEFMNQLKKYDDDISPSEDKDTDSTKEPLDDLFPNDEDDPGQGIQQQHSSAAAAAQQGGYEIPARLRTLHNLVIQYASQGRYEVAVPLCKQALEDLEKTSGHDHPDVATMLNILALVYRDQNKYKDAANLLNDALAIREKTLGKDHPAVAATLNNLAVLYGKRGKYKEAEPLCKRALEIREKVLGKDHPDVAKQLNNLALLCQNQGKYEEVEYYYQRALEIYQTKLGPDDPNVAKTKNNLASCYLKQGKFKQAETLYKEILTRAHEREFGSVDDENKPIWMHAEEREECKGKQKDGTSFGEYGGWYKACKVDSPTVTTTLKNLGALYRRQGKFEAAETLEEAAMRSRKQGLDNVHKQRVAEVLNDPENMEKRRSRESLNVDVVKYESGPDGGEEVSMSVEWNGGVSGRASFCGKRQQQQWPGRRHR
inactive: alvocidib -0.015 | Tubastatin A -0.038 | [1] 0.02 | defactinib -0.003 | [2] -0.018 | encorafenib 0.002 | [3] 0.002 | alisertib 0.002 | [4] 0.014 | gefitinib -0.009 | lapatinib -0.011 | pictilisib -0.001 | crizotinib 0 | [5] -0.009 | duvelisib -0.031 | gandotinib -0.073 | tozasertib -0.004 | doramapimod 0.026 | bafetinib -0.008 | [6] 0.005

KIF15 (UniProt Q9NS87)
UniProt Q9NS87, sequence (Q9NS87 whole entry, looked up): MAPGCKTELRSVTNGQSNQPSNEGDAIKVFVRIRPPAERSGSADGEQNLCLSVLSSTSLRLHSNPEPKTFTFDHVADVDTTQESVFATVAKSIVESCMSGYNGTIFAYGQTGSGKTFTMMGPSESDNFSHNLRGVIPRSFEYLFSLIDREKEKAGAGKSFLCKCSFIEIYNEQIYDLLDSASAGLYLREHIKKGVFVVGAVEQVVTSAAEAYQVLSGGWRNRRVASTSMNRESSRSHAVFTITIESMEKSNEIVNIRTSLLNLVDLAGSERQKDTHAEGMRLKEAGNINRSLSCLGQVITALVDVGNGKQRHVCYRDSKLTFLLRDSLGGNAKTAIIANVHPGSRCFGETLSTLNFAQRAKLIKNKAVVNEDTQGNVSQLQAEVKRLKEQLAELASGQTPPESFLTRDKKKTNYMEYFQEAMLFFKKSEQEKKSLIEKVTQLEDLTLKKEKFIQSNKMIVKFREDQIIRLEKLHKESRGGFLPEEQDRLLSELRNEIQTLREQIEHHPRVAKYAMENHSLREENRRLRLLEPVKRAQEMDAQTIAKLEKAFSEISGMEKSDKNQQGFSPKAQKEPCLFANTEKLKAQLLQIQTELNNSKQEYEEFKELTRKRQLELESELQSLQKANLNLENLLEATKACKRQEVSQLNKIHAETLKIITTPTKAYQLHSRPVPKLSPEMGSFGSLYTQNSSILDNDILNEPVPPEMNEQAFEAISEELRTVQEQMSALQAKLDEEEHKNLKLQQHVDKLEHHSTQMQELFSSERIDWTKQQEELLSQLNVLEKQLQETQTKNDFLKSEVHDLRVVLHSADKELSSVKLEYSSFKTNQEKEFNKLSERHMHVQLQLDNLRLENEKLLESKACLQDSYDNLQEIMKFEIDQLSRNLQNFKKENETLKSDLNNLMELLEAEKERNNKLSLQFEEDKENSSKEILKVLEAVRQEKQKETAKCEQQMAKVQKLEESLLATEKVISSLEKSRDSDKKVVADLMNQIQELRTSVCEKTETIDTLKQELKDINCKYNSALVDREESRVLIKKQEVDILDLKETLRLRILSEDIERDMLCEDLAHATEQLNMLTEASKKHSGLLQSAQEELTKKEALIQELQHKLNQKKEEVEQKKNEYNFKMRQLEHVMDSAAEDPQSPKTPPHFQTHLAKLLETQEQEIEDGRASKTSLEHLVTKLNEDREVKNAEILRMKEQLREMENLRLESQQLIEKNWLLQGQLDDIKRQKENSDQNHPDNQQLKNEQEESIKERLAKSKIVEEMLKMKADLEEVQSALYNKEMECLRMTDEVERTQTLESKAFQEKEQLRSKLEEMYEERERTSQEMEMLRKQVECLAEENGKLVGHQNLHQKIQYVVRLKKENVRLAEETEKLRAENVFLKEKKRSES
inactive: alvocidib -0.002 | Tubastatin A -0.058 | [1] 0.006 | defactinib -0.011 | [2] 0.006 | encorafenib 0.01 | [3] 0.121 | alisertib -0.013 | [4] -0.014 | gefitinib 0.003 | lapatinib -0.02 | pictilisib 0.006 | crizotinib -0.017 | [5] 0 | duvelisib -0.002 | gandotinib -0.017 | tozasertib 0.008 | doramapimod 0.006 | bafetinib -0.025 | [6] 0.033

MED17 (UniProt Q9NVC6)
UniProt Q9NVC6, sequence (Q9NVC6 whole entry, looked up): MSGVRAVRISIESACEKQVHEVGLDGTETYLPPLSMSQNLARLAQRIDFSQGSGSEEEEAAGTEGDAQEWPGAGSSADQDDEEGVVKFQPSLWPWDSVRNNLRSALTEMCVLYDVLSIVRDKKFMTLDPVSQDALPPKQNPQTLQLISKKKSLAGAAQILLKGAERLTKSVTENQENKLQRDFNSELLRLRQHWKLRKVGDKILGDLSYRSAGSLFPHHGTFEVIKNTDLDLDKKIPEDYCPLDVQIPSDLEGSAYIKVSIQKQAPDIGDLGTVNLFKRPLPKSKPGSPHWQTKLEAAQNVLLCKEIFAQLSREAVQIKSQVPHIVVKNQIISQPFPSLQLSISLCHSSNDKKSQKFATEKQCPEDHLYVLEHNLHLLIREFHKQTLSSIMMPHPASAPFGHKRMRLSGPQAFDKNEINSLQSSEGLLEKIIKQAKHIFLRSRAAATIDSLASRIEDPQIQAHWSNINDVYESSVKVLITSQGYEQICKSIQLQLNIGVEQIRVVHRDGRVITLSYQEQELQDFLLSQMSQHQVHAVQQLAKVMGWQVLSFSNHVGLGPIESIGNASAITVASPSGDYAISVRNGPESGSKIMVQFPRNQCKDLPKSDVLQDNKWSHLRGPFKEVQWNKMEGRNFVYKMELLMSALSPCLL
inactive: alvocidib -0.001 | Tubastatin A -0.093 | [1] 0.025 | defactinib -0.035 | [2] -0.019 | encorafenib 0.03 | [3] -0.017 | alisertib -0.012 | [4] 0.023 | gefitinib -0.015 | lapatinib 0.003 | pictilisib 0.018 | crizotinib -0.029 | [5] -0.058 | duvelisib -0.005 | gandotinib -0.037 | tozasertib -0.043 | doramapimod 0.008 | bafetinib -0.005 | [6] 0.034

MAP4 (UniProt E7EVA0)
inactive: alvocidib -0.074 | Tubastatin A 0.1 | [1] 0 | defactinib 0.01 | [2] 0.037 | encorafenib -0.04 | [3] -0.117 | alisertib -0.028 | [4] 0.054 | gefitinib 0.098 | lapatinib 0.002 | pictilisib -0.054 | crizotinib -0.163 | [5] -0.096 | duvelisib 0.012 | gandotinib 0.007 | tozasertib 0.055 | doramapimod 0.017 | bafetinib -0.055 | [6] 0.008

MBLAC2 (UniProt Q68D91)
UniProt Q68D91, sequence (Q68D91 whole entry, looked up): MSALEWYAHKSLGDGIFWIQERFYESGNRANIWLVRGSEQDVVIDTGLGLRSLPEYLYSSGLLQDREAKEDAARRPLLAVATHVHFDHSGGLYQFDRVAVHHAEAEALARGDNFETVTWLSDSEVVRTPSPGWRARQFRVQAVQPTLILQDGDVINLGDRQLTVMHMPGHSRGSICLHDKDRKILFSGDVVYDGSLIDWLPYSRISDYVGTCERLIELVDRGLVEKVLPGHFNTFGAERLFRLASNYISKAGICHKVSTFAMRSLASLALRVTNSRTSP
inactive: alvocidib -0.011 | Tubastatin A 0.033 | [1] 0.041 | defactinib 0.059 | [2] -0.096 | encorafenib 0.06 | [3] -0.003 | alisertib 0.005 | [4] 0.013 | gefitinib 0.033 | lapatinib -0.012 | pictilisib -0.008 | crizotinib 0.025 | [5] -0.027 | duvelisib 0.038 | gandotinib 0.036 | tozasertib 0.084 | doramapimod 0.033 | bafetinib -0.049 | [6] 0.006

LUC7L (UniProt Q9NQ29)
active: alvocidib -0.259 | gandotinib -0.32
inactive: Tubastatin A 0.015 | [1] -0.117 | defactinib -0.075 | [2] 0.002 | encorafenib 0.065 | [3] -0.039 | alisertib 0.033 | [4] 0.01 | gefitinib 0.037 | lapatinib -0.022 | pictilisib -0.009 | crizotinib 0.097 | [5] -0.097 | duvelisib 0.006 | tozasertib 0.012 | doramapimod -0.028 | bafetinib -0.022 | [6] 0.023

MAPKAPK5 (UniProt Q8IW41)
inactive: alvocidib 0.055 | Tubastatin A 0 | [1] 0.006 | defactinib 0.003 | [2] -0.089 | encorafenib -0.074 | [3] -0.125 | alisertib -0.006 | [4] 0.01 | gefitinib 0.019 | lapatinib 0.05 | pictilisib -0.008 | crizotinib -0.085 | [5] 0.111 | duvelisib 0.04 | gandotinib -0.07 | tozasertib -0.004 | doramapimod 0.015 | bafetinib 0.019 | [6] -0.053

MON2 isoform 5 (UniProt Q7Z3U7)
UniProt Q7Z3U7, sequence (Q7Z3U7 whole entry, looked up): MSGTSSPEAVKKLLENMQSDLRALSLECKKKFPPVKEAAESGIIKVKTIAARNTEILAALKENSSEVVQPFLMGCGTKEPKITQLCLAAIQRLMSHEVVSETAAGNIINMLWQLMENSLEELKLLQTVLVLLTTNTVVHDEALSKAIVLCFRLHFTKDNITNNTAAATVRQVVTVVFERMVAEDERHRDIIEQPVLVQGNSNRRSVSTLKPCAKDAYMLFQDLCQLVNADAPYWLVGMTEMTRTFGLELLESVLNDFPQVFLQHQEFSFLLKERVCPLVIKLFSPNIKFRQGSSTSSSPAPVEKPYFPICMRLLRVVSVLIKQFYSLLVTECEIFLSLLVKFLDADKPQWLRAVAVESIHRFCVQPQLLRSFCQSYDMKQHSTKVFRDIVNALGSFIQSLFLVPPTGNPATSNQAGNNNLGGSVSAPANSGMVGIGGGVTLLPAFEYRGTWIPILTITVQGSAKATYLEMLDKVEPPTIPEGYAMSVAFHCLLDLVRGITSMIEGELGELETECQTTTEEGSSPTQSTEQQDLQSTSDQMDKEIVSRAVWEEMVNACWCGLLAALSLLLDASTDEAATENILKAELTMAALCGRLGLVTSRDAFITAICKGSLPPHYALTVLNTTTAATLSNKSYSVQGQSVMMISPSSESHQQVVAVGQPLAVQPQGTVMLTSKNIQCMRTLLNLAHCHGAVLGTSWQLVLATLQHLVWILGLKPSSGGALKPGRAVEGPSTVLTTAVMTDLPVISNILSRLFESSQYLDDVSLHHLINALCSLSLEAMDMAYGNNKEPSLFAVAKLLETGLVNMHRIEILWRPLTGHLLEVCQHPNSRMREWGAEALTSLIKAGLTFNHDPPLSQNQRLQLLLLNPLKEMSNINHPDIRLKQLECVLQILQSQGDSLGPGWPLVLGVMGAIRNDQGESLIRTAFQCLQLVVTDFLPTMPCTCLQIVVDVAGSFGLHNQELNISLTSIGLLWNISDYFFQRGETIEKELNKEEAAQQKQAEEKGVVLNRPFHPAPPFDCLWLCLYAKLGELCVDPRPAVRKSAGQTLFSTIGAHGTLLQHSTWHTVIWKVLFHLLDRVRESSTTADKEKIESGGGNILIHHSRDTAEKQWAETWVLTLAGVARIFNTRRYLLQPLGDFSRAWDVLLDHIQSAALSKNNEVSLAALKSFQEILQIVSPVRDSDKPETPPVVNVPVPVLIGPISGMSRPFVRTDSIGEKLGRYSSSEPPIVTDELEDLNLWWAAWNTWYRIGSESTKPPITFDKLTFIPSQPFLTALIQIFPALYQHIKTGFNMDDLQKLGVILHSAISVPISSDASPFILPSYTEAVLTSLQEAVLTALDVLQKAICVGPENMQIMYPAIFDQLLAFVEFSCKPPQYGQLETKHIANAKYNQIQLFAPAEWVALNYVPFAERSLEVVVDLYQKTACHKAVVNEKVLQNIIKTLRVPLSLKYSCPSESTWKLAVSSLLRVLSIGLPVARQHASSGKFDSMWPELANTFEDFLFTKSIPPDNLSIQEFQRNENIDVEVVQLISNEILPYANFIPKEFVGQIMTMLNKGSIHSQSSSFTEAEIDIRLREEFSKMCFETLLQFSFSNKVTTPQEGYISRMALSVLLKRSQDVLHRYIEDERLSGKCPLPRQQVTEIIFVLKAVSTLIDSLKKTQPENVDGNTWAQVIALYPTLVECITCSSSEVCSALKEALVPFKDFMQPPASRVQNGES
inactive: alvocidib 0.003 | Tubastatin A -0.149 | [1] 0.018 | defactinib 0.023 | [2] -0.014 | encorafenib 0.034 | [3] -0.035 | alisertib -0.004 | [4] 0 | gefitinib 0.005 | lapatinib -0.034 | pictilisib -0.027 | crizotinib -0.077 | [5] -0.042 | duvelisib 0.003 | gandotinib -0.031 | tozasertib 0.001 | doramapimod -0.011 | bafetinib -0.035 | [6] 0.12

MAP3K4 (UniProt Q9Y6R4)
inactive: alvocidib -0.027 | Tubastatin A -0.113 | defactinib 0.071 | [2] -0.018 | encorafenib -0.171 | [3] 0.128 | alisertib -0.028 | [4] -0.045 | gefitinib 0.081 | lapatinib -0.02 | pictilisib 0.009 | crizotinib 0.033 | [5] 0.064 | duvelisib -0.017 | gandotinib 0.034 | tozasertib 0.092 | doramapimod 0.073 | bafetinib -0.031 | [6] -0.041
active: [1] 0.366

LIG4 (UniProt P49917)
active: [3] 0.415
inactive: alvocidib 0.02 | Tubastatin A -0.025 | [1] -0.04 | defactinib 0.063 | [2] 0.005 | encorafenib 0.048 | alisertib -0.049 | [4] -0.096 | gefitinib -0.069 | lapatinib 0.028 | pictilisib -0.245 | crizotinib -0.035 | [5] -0.064 | duvelisib 0.022 | gandotinib -0.07 | tozasertib -0.034 | doramapimod -0.037 | bafetinib -0.167 | [6] 0.073

MRPL28 (UniProt Q13084)
inactive: alvocidib 0.261 | Tubastatin A -0.074 | [1] -0.11 | defactinib 0.039 | [2] 0.001 | encorafenib 0.026 | [3] -0.026 | alisertib 0.045 | [4] -0.02 | gefitinib 0.072 | lapatinib -0.046 | pictilisib 0.03 | crizotinib -0.08 | duvelisib 0.043 | gandotinib -0.246 | tozasertib 0.059 | doramapimod -0.012 | bafetinib -0.04 | [6] -0.228
active: [5] 0.482

MGAT5 (UniProt Q09328)
inactive: alvocidib 0.056 | Tubastatin A -0.009 | [1] -0.011 | [2] -0.026 | encorafenib 0.006 | [3] -0.095 | alisertib 0.025 | [4] 0.054 | gefitinib -0.064 | lapatinib 0.022 | pictilisib 0.066 | crizotinib -0.051 | [5] 0.098 | duvelisib 0.018 | gandotinib -0.106 | tozasertib -0.037 | doramapimod 0.023 | bafetinib 0.079 | [6] -0.112
active: defactinib -0.337

KNL1 (UniProt Q8NG31)
inactive: alvocidib -0.008 | Tubastatin A -0.073 | [1] 0.024 | defactinib -0.007 | [2] 0.018 | encorafenib 0.043 | [3] 0.055 | alisertib -0.032 | [4] 0.004 | gefitinib 0.008 | lapatinib 0.007 | pictilisib -0.031 | crizotinib -0.015 | [5] -0.011 | duvelisib -0.001 | gandotinib -0.032 | tozasertib -0.027 | doramapimod 0.008 | bafetinib -0.017 | [6] 0.016

KPNA4 (UniProt O00629)
inactive: alvocidib -0.098 | Tubastatin A 0.007 | [1] 0.014 | defactinib -0.002 | [2] 0.008 | encorafenib 0.02 | [3] -0.059 | alisertib -0.007 | [4] 0.002 | gefitinib 0.013 | lapatinib 0.03 | pictilisib 0.011 | crizotinib -0.044 | duvelisib 0.012 | gandotinib 0.089 | tozasertib -0.018 | doramapimod 0.02 | bafetinib 0.049 | [6] 0.155
active: [5] -0.217
